In the supplement of paper PMC10849652:
The full data set covers some 7,900 targets. This sample favours those with a hit. About 0.6% of all pairs of compound and target were hits.

How the values were obtained:
Test in all cases: log2 fold change, soluble protein after heating vs DMSO (PISA); higher = thermal stabilisation; K562 cells, 10 uM, 30 min; active = over 0.2 and 3.5 SD of the protein, either way, in both replicates (recomputed)
[1] = compound: C1=CC=C(C=C1)[C@H](COC2=CC3=C(C=C2)NC(=O)N3)NC(=O)C4=CC=CN(C4=O)CC5=CC(=C(C=C5)F)F
In short: (§1)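 K562 cells at 2×10^6 cells/mL were treated for 30 min with 10 μM compound, and aliquots were heated for 3 min over 48°C-58°C before pooling. Extraction used PBS with 0.5% NP-40 at 4°C, and soluble protein was the supernatant after 21,000xg for 90 min, measured by TMTpro 16plex LC-MS/MS with channel sums equalised. Thermal stability values, relative to control samples and from duplicates, are log2 fold changes.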

[2] = compound: CC1=C(SC2=C1C(=N[C@H](C3=NN=C(N32)C)CC(=O)N)C4=CC=C(C=C4)Cl)C
In short: as §1

[3] = compound: CC1=C2C(=CC=C1)N=C(N(C2=O)C3=CC=CC=C3C)CN4C=NC5=C(N=CN=C54)N
In short: as §1

[4] = compound: Cc1sc2c(c1C)C(c1ccc(Cl)cc1)=N[C@@H](CC(=O)OC(C)(C)C)c1nnc(C)n1-2
In short: as §1

[5] = compound: c1ccc([C@@H]2C[C@H]2NC2CCNCC2)cc1
In short: as §1

Measured: log2 fold change

CHD3 isoform 3 (UniProt Q12873)
inactive: [1] -0.104 | [2] 0.038 | [3] 0.069 | [4] -0.038 | [5] 0.087

CLPX (UniProt O76031)
inactive: [1] 0.011 | [2] -0.02 | [3] 0.013 | [4] -0.035 | [5] 0.048

CLTB (UniProt P09497)
inactive: [1] 0.021 | [2] -0.01 | [3] -0.016 | [4] -0.01 | [5] -0.02

CHMP4C (UniProt Q96CF2)
inactive: [1] -0.002 | [2] 0.169 | [3] 0.045 | [4] 0.051 | [5] 0.03

C19orf53 (UniProt Q9UNZ5)
inactive: [1] 0.105 | [2] -0.258 | [3] -0.266 | [4] 0.203 | [5] -0.01

CCND3 (UniProt P30281)
inactive: [1] -0.105 | [2] -0.015 | [3] 0.121 | [4] 0.033 | [5] 0.053

CDC42EP1 (UniProt Q00587)
inactive: [1] -0.067 | [2] 0.107 | [3] 0.041 | [4] 0.043 | [5] -0.029

CDK11B (UniProt P21127)
inactive: [1] -0.05 | [2] 0.015 | [3] 0.137 | [4] -0.01 | [5] 0.059

CDAN1 (UniProt Q8IWY9)
inactive: [1] -0.035 | [2] -0.049 | [3] 0.051 | [4] 0.091 | [5] 0.022

CD68 (UniProt P34810)
inactive: [1] 0.021

CSNK1A1 isoform 3 (UniProt P48729)
inactive: [1] -0.061

CKB (UniProt P12277)
inactive: [1] -0.1 | [2] 0.01 | [3] 0.038 | [4] -0.022 | [5] -0.118

CPQ (UniProt Q9Y646)
inactive: [1] 0.045 | [2] -0.077 | [3] -0.078 | [4] -0.031 | [5] 0.084

CNDP2 (UniProt Q96KP4)
UniProt Q96KP4, sequence (Q96KP4 whole entry, looked up): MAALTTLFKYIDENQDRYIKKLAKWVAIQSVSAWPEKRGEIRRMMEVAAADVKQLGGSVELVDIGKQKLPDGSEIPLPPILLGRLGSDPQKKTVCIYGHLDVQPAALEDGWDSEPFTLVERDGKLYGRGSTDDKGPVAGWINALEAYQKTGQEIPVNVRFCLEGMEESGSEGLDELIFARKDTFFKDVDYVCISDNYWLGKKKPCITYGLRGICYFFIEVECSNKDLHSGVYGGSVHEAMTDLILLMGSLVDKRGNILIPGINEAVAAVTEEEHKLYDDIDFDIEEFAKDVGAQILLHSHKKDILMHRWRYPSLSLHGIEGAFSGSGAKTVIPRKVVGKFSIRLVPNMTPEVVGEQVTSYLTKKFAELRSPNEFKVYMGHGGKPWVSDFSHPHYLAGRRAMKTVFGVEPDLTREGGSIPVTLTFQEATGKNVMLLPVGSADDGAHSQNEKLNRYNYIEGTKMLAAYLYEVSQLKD
inactive: [1] -0.006 | [2] 0.039 | [3] 0.023 | [4] 0.009 | [5] -0.041

CHKA (UniProt P35790)
inactive: [1] -0.055 | [2] -0.023 | [3] 0.124 | [4] -0.004 | [5] 0.19

CRMP1 isoform 2 (UniProt Q14194)
inactive: [1] -0.014 | [2] 0.074 | [3] -0.066 | [4] 0.002 | [5] -0.006

CLUH (UniProt O75153)
inactive: [1] -0.05 | [2] 0.027 | [3] 0.086 | [4] -0.016 | [5] -0.052

CPD (UniProt O75976)
inactive: [1] 0.008 | [2] 0.014 | [3] 0.044 | [4] -0.013 | [5] 0.053

CHERP (UniProt Q8IWX8)
inactive: [1] -0.023 | [2] -0.07 | [3] 0.008 | [4] 0.101 | [5] 0.018

CDK16 isoform 2 (UniProt Q00536)
inactive: [1] -0.009 | [2] 0.026 | [3] 0.043 | [4] -0.014 | [5] -0.074

CIR1 (UniProt Q86X95)
inactive: [1] -0.075 | [2] -0.286 | [3] -0.241 | [4] 0.198 | [5] 0.217

CALB1 (UniProt P05937)
inactive: [1] 0.001 | [2] 0.009 | [3] -0.045 | [4] -0.068 | [5] 0.026

CASP7 isoform 3 (UniProt P55210)
inactive: [1] 0.12

CASP10 isoform 4 (UniProt Q92851)
UniProt Q92851, sequence (Q92851 whole entry, looked up): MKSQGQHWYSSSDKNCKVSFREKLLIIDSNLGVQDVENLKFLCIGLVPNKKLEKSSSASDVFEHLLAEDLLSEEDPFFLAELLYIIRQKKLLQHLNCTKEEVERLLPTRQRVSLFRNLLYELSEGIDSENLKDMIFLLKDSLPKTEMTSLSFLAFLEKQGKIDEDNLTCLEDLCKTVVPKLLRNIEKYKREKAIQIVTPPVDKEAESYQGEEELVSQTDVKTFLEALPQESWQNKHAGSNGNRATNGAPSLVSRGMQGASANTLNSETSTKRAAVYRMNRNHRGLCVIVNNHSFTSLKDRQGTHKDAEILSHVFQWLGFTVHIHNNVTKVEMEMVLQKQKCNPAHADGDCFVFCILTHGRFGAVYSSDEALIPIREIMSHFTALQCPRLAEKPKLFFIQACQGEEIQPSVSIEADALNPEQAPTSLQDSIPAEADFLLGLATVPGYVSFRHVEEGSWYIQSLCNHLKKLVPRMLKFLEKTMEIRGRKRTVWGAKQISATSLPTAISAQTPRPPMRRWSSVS
inactive: [1] 0.064 | [2] 0.189 | [3] 0.114 | [4] 0.002 | [5] -0.145

CRYM-AS1 (UniProt A6NIL9)
inactive: [1] -0.295 | [2] 0.037 | [3] 0.297 | [4] -0.201 | [5] -0.002

CHEK1 (UniProt O14757)
inactive: [1] 0.006 | [2] 0.065 | [3] 0.087 | [4] 0.025 | [5] 0.01

CETN3 (UniProt O15182)
inactive: [1] 0.019 | [2] -0.055 | [3] 0.109 | [4] 0.008 | [5] -0.014

CLN8 (UniProt Q9UBY8)
inactive: [1] 0.121 | [2] 0.042 | [3] -0.067 | [4] 0.043 | [5] -0.057

CS (UniProt F8VU34)
inactive: [1] -0.03

CHP1 (UniProt Q99653)
inactive: [1] 0.022 | [2] 0.016 | [3] -0.058 | [4] -0.057 | [5] -0.015

COPS3 (UniProt Q9UNS2)
UniProt Q9UNS2, sequence (Q9UNS2 whole entry, looked up): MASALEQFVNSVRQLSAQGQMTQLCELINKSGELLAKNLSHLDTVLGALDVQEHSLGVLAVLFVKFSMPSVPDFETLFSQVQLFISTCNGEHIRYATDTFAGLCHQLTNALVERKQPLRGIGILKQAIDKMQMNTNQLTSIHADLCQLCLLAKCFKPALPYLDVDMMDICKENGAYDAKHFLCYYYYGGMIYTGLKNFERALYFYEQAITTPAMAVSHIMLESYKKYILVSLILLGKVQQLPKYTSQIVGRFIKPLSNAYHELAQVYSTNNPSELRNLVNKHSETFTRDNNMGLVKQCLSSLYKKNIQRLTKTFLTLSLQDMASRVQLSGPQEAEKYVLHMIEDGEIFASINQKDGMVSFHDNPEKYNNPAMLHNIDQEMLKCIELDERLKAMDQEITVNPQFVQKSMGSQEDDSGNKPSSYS
inactive: [1] 0.011 | [2] 0.001 | [3] 0 | [4] -0.007 | [5] -0.005

CENPE (UniProt Q02224)
inactive: [1] -0.005 | [2] -0.139 | [3] 0.049 | [4] -0.001 | [5] -0.362

CHMP4B (UniProt Q9H444)
inactive: [1] -0.015 | [2] -0.004 | [3] 0.031 | [4] 0.056 | [5] 0.054

CBR1 (UniProt P16152)
inactive: [1] -0.009 | [2] 0.015 | [3] 0.01 | [4] -0.028 | [5] -0.037

CDK13 (UniProt Q14004)
inactive: [1] 0.031 | [2] 0.019 | [3] -0.017 | [4] 0.161 | [5] -0.004

CCDC59 (UniProt Q9P031)
inactive: [1] 0.012 | [2] -0.177 | [3] -0.214 | [4] 0.165 | [5] 0.052

CASC3 (UniProt O15234)
UniProt O15234, sequence (O15234 whole entry, looked up): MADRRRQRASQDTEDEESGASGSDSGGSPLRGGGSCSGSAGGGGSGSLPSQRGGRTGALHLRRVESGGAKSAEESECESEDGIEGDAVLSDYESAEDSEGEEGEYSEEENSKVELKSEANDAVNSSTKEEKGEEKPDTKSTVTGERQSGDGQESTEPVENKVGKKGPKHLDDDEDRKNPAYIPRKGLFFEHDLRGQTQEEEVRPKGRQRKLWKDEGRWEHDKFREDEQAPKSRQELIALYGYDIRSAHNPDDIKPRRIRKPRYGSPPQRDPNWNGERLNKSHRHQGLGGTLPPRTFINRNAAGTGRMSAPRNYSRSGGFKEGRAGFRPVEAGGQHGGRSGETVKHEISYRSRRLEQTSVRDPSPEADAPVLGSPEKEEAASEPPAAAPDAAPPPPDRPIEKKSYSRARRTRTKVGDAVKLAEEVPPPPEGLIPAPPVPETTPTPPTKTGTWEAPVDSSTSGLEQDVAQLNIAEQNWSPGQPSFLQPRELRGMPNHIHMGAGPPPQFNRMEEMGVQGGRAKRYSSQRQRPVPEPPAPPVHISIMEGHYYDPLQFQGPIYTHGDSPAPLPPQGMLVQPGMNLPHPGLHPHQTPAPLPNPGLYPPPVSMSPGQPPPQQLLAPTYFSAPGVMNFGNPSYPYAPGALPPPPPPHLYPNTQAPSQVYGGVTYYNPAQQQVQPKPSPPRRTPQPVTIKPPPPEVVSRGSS
inactive: [1] 0.02 | [2] 0.044 | [3] 0.015 | [4] 0.244 | [5] 0.025

CAMKK2 (UniProt Q96RR4)
UniProt Q96RR4, sequence (Q96RR4 whole entry, looked up): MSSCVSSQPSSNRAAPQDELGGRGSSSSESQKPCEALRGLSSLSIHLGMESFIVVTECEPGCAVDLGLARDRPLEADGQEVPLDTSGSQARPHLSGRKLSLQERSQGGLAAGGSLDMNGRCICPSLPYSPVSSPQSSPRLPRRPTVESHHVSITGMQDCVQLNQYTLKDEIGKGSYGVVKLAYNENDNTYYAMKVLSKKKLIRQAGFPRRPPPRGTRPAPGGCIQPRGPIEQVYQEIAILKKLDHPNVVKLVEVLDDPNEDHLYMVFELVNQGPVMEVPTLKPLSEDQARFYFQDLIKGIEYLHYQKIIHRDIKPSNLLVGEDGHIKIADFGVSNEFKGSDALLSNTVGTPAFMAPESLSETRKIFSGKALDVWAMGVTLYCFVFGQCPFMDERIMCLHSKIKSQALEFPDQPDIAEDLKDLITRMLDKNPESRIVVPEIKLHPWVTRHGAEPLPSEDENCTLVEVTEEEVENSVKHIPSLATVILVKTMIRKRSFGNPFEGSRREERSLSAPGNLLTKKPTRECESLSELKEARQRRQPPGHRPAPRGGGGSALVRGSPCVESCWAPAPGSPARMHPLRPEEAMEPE
inactive: [1] -0.047 | [2] 0.388 | [3] 0.023 | [4] 0.019 | [5] 0.149

CEPT1 (UniProt Q9Y6K0)
inactive: [1] -0.064 | [2] 0.105 | [3] 0.074 | [4] -0.121 | [5] -0.054

CCNT1 (UniProt O60563)
inactive: [1] 0.108 | [2] -0.022 | [3] -0.036 | [4] 0.085 | [5] 0.072

CD63 (UniProt P08962)
inactive: [1] 0.041 | [2] 0.02 | [3] -0.008 | [4] 0.009 | [5] 0.035

CCNH (UniProt P51946)
inactive: [1] 0.02 | [2] -0.035 | [3] 0.032 | [4] 0.002 | [5] 0.033

CLINT1 (UniProt Q14677)
inactive: [1] 0.063 | [2] 0.131 | [3] -0.005 | [4] -0.009 | [5] 0.157

CPT1A (UniProt P50416)
inactive: [1] 0.095 | [2] 0.011 | [3] 0.125 | [4] -0.022 | [5] -0.118

CCDC57 (UniProt Q2TAC2)
inactive: [1] 0.015 | [3] 0.047 | [4] -0.161 | [5] -0.139
active: [2] 0.262

CASP2 (UniProt P42575)
inactive: [1] -0.039 | [2] 0.016 | [3] 0.027 | [4] -0.01 | [5] -0.039

CHCHD1 (UniProt Q96BP2)
inactive: [1] 0.07 | [2] -0.056 | [3] -0.031 | [4] 0.168 | [5] 0.021

COMMD2 (UniProt Q86X83)
inactive: [1] -0.029 | [2] 0.053 | [3] 0 | [4] -0.199 | [5] 0.04

CHAMP1 (UniProt Q96JM3)
inactive: [1] -0.073 | [2] 0.044 | [3] 0.022 | [4] -0.051 | [5] -0.006

CDK1 (UniProt P06493)
inactive: [1] -0.019 | [2] 0.036 | [3] 0.003 | [4] 0.019 | [5] 0.037

CD81 (UniProt P60033)
inactive: [1] -0.083 | [2] -0.013 | [3] -0.035 | [4] 0.03 | [5] 0.109

CAMSAP1 isoform 3 (UniProt Q5T5Y3)
UniProt Q5T5Y3, sequence (Q5T5Y3 whole entry, looked up): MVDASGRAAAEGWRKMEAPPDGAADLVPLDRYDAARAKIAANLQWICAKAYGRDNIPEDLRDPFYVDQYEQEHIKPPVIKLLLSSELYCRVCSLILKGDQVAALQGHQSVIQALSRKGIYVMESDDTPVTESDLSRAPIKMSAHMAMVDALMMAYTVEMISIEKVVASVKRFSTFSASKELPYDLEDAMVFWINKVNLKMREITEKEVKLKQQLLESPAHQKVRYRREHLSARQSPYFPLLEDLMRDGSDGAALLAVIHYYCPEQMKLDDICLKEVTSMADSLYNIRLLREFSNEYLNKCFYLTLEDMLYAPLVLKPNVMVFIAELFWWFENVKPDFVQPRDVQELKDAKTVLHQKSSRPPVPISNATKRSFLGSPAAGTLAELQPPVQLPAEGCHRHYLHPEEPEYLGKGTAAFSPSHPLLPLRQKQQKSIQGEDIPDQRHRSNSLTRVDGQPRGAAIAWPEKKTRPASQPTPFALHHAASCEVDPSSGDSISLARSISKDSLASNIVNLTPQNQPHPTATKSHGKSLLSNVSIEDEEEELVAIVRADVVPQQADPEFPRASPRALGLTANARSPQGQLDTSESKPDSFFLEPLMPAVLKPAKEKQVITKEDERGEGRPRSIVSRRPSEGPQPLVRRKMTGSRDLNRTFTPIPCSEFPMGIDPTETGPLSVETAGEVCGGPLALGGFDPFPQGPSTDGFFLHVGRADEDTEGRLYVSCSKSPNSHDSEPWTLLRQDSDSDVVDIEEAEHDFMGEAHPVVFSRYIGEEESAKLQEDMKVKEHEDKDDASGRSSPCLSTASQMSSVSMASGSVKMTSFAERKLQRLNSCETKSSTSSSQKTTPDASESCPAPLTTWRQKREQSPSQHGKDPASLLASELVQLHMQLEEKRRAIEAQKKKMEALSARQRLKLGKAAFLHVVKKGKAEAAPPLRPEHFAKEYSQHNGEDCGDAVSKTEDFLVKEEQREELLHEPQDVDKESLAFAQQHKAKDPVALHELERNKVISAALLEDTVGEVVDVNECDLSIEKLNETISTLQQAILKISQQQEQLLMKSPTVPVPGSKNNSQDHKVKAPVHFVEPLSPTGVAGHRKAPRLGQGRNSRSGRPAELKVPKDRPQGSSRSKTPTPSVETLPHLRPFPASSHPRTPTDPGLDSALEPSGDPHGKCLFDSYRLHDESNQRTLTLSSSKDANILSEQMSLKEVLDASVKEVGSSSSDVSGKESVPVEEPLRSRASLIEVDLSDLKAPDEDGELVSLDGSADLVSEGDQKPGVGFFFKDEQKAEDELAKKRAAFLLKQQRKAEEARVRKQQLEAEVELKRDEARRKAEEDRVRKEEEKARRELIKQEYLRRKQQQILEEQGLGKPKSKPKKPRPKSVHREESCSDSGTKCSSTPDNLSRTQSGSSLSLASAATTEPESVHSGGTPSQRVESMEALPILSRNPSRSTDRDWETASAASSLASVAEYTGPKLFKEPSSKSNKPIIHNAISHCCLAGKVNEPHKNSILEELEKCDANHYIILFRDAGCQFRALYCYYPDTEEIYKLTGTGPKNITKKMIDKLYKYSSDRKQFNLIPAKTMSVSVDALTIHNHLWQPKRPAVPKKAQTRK
inactive: [1] -0.06 | [2] 0.083 | [3] 0.221 | [4] 0.016 | [5] 0.02

CLPTM1L (UniProt G5E9Z2)
inactive: [1] -0.22 | [2] 0.148 | [3] -0.012 | [4] -0.07 | [5] -0.1

CSTF3 (UniProt Q12996)
UniProt Q12996, sequence (Q12996 whole entry, looked up): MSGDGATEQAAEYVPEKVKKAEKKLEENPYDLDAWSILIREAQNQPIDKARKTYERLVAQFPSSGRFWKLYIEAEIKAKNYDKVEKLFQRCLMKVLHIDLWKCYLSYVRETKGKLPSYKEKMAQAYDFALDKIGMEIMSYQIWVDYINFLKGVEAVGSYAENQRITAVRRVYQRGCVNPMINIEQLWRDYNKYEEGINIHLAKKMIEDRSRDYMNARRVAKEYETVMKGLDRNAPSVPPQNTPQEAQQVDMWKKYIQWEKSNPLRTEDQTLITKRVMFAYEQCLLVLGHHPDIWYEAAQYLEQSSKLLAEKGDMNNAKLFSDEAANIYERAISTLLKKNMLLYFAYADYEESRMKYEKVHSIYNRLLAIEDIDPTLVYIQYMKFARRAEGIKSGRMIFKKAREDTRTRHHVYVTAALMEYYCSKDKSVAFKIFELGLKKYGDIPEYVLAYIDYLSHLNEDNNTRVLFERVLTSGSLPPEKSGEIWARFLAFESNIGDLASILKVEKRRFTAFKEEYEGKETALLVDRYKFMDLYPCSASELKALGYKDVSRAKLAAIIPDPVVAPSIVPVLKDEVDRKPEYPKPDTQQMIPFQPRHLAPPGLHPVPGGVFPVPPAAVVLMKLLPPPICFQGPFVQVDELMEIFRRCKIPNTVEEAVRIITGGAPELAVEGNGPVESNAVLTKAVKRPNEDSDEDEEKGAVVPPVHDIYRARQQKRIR
inactive: [1] -0.005 | [2] 0.064 | [3] -0.007 | [4] 0.03 | [5] -0.016

CLCN7 (UniProt P51798)
inactive: [1] -0.018 | [2] 0.024 | [3] -0.054 | [4] 0.024 | [5] -0.032
